Compounds with a hit are over-represented: about 3% of the library has one in this group of screens.
ABHD5 PLIN5 PPI: ABHD5-PLIN5 interaction inhibitors, primary screen, cell lysate, split luciferase complementation, luminescence. inhibition, % at 4 µM. Perilipin-5 (Homo sapiens) + 1-acylglycerol-3-phosphate O-acyltransferase ABHD5 (Homo …. 360,000 tested, 0.78% active. AID 602281, 2012. Split G. princeps luciferase complementation, 4 h;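 active = inhibition above the mean inhibition across every tested compound plus 3 SD, cut at about 22% in these data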;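 note: 0% = DMSO only wells and the 100% control is not disclosed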
Target sequence (Q00G26 whole entry, looked up): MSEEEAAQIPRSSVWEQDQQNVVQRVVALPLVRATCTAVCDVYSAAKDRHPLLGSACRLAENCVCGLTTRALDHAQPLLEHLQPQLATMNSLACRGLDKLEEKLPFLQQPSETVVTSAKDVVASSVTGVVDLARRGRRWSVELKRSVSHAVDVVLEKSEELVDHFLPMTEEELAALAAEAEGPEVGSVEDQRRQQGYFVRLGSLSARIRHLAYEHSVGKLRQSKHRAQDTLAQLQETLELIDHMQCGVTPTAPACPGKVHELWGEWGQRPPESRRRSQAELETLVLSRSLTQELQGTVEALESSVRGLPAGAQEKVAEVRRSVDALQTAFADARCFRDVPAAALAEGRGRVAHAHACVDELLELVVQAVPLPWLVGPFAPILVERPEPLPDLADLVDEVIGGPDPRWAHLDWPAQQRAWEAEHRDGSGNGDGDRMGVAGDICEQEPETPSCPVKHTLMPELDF
Target sequence (Q8WTS1 whole entry, looked up): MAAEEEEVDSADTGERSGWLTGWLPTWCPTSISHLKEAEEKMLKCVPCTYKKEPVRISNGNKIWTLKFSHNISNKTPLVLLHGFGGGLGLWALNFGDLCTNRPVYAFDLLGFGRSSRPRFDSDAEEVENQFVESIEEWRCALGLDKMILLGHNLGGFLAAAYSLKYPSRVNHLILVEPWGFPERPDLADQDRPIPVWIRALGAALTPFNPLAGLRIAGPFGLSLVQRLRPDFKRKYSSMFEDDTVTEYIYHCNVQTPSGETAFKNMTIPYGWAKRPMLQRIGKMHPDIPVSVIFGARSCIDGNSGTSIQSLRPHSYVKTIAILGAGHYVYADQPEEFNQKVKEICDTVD
HIF-2a inh: HIF-2a reporter inhibitors, primary screen, luminescence, 786-0 RCC cells. 786-0 RCC cells HIF-2a reporter, luciferase luminescence, overnight. inhibition, % at 18.8 µM. 360,000 tested, 0.72% active;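 active = inhibition of the luminescence signal of 40% or more relative to plate controls, in a single-dose primary screen at 18.75 µM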
KKLEB cytotox: cytotoxicity in KKLEB CF airway cells, primary screen, cytotoxicity control for CF NF-kB inhibitor project, cell-based, uHTS, fluorescence assay plates; KKLEB CF airway cells viability, ATPlite luminescence, overnight; stronger effect = lower value; cells stimulated with P. aeruginosa culture filtrate; activity change (cytotoxicity), % at 5 µM; 360,000 tested, 0.36% active;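 active = corrected activity change at or below -50% at 5 µM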
MITF TRPM1 inh: inhibitors of MITF-dependent TRPM1 promoter reporter, primary screen, cell-based, SK-MEL-5, single point, luciferase | SK-MEL-5 TRPM1 promoter luciferase, 24 h | inhibition, % at 12.5 µM | 330,000 tested, 0.83% active | AID 488899, 2010;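 active = mean inhibition across replicates of 60% or more, whatever share of single replicates reaches that level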
Peg3 prom inh: Peg3 promoter-driven luciferase inhibitors, primary screen, cell-based, HeLa, luciferase luminescence; HeLa PEG-Prom luciferase reporter, overnight; AID 588405, 2011; inhibition, % at 20 µM; 360,000 tested, 1.7% active;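 active = inhibition of at least 50% at 20 µM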
CF NFkB inh: inhibitors of PAF-induced NF-kB signaling, primary screen, cell-based, GFP fluorescence, uHTS; 360,000 tested, 0.86% active; inhibition, % at 5 µM; KKLEB NF-kB-GFP reporter, GFP fluorescence overnight;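 active = at least 50% inhibition at 5 µM, scaled per plate between neutral and stimulator controls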;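 note: PAF is a Pseudomonas aeruginosa culture filtrate used as stimulus; plate controls were PAF-stimulated DMSO wells for no effect and unstimulated DMSO wells for full effect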
Mdm2 MdmX conf: retested Mdm2-MdmX interaction blockers, confirmation, cell-based, luminescence, single concentration, set 2; 740 tested, 99% active; shares compounds with HIF-2a inh; SaOS-2 split-luciferase Mdm2/MdmX complementation; inhibition, % at 8 µM; AID 504601, 2011;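 active = mean inhibition of the luminescence signal across two replicates at or above 26 percent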
HIF-2a conf: HIF-2a reporter inhibitor retest, confirmation, luminescence, 786-0 RCC cells. shares compounds with HIF-2a inh. HIF-2a luciferase reporter luminescence, overnight. inhibition, % at 18.8 µM. 1,800 tested, 56% active. AID 651580, 2012;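 active = mean inhibition across four replicates of at least 40 percent at the single tested concentration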
HIF-1a cs: HIF-1a luciferase reporter signal reduction – MiaPaCa-2 cells, single concentration, counter-screen for HIF-2a inhibitor project, confirmation; 1,800 tested, 72% active; shares compounds with HIF-2a inh; MiaPaCa-2 HIF-1a luciferase reporter, desferoxamine, overnight; inhibition, % at 18.8 µM;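 active = mean inhibition of the reporter signal across four replicates at the single tested dose of 50% or more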
An asterisk follows results filed as active; · = not tested or not shown.

SMILES | ABHD5 PLIN5 PPI | HIF-2a inh | KKLEB cytotox | MITF TRPM1 inh | Peg3 prom inh | CF NFkB inh | HIF-2a conf | HIF-1a cs | others
COc1ccc(CCNC(=O)c2cc(C(=O)c3cc(Cl)ccc3O)cn(CCc3ccc(OC)cc3)c2=O)cc1 | -3 | 20 | -4 | 8 | 39 | 16 | · | ·
COc1ccc(/C=C2\SC(=O)N(CCCC(=O)Nc3ccc(C(=O)O)cc3)C2=O)cc1 | -1 | 85* | 5 | · | 44 | 10 | 97* | 91*
Cc1ccc(CN2C3=NCCCN3c3ccccc32)cc1 | 4 | 17 | 2 | -6 | 15 | 12 | · | ·
CC(C)(C)NC(=O)CSc1ncnc2c1nnn2Cc1ccccc1Cl | 5 | 48* | -6 | 11 | 31 | 20 | 22 | 15
COc1ccc(-c2cc3nc(-c4ccccc4)cc(N4CCCC(O)C4)n3n2)cc1 (stereo not given) | 3 | 43* | 3 | -14 | 46 | -6 | -11 | 90*
O/N=C/c1cccc[n+]1CCCCCC[n+]1ccccc1/C=N/O | -3 | 16 | 2 | -6 | 2 | -3 | · | ·
CCN1/C(=C/c2cccc[n+]2C)Sc2ccc(OC)cc21 | 15 | 9 | 3 | 25 | 22 | -42 | · | ·
CCOC(=O)c1cc(-c2csc(-c3ccc(C(C)(C)C)cc3)n2)on1 | -6 | 57* | 0 | 4 | -8 | -4 | 58* | 4
CCCC[C@@H](CN[C@H](C)CNC)NCC1CCC(C(C)(C)C)CC1 (stereo not given in full) | · | · | · | · | · | · | · | · | Mdm2 MdmX conf=103*
COc1ccc(NC(=O)c2cc(C)nc3ccccc23)cc1S(=O)(=O)N1CCOCC1 | 4 | 12 | -6 | 5 | -30 | 11 | · | ·
Cc1cc(NC(=O)c2ccc([N+](=O)[O-])o2)ccc1NC(=O)c1ccco1 | 2 | 47* | -16 | 77* | 100* | 73* | 21 | 96*
CC(C)=CCSc1nnc([C@@H](NC(=O)OC(C)(C)C)C(C)C)o1 | -6 | 6 | 8 | -5 | 2 | -1 | · | ·
CCOC(=O)Cc1csc(NC(=S)NC(=O)c2ccccc2)n1 | -6 | 85* | 7 | -1 | -11 | 3 | 87* | 43
Cc1csc(C(=O)O)c1NC(=O)c1c(Cl)cccc1Cl | -10 | 21 | 3 | 3 | 7 | 12 | · | ·
Cc1cc2nc(Sc3c([N+](=O)[O-])nc(C)n3Cc3ccccc3)[nH]c2cc1C | 9 | 53* | -13 | 9 | 33 | 44 | 17 | 32
COC(=O)COc1ccc(/C=N/NC(=O)c2ccc(N(Cc3ccccc3)S(C)(=O)=O)cc2)cc1 | -5 | 64* | -10 | 6 | 4 | -4 | 19 | -3
O=c1[nH]cnc2c1sc1nc(C(F)F)cc(-c3ccccc3)c12 | -2 | -23 | -11 | 8 | 20 | 24 | · | ·
COc1ccc(S(=O)(=O)Nc2ccccc2C(=O)NCc2cccnc2)cc1 | -8 | 13 | -1 | -1 | 14 | -2 | · | ·
COc1ccc(N2CCN(C(=O)CN3c4cccc5cccc(c45)S3(=O)=O)CC2)cc1 | -2 | -8 | 2 | 7 | 5 | -13 | · | ·
COC(=O)c1ccc(COC(=O)C2CCN(S(=O)(=O)c3ccc(C)c(C)c3)CC2)o1 | 1 | 4 | -9 | 1 | 7 | 19 | · | ·
CCOC(=O)[C@@H]1[C@H]2COc3ccc(Br)cc3[C@H]2N2C(=O)N(c3cccc(Cl)c3)C(=O)[C@]12C | 0 | 19 | -6 | 13 | 2 | 8 | · | ·
Cc1ccc(N(CC(=O)NCCc2ccc(F)cc2)S(=O)(=O)c2ccc(Cl)c([N+](=O)[O-])c2)c(C)c1 | 7 | 92* | -2 | 48 | 104* | -1 | 32 | 108*
Cc1ccc(S(=O)(=O)N2C[C@@H](C)[C@]3(C2)[C@H](O)[C@H](OC(=O)NC2CC2)C[C@H]2C(=O)N(c4ccccc4)C(=O)[C@H]23)cc1 | 4 | 14 | -6 | · | -3 | 16 | · | ·
COc1ccc(C(=O)NCCNc2nc3cc(C)cc(C)c3cc2C#N)c(OC)c1 | 1 | 66* | · | · | · | · | 82* | 98*
CCN(CC)CCNC(=O)C(Cl)=C1C(Cl)=C(Cl)C(Cl)=C1Cl | 0 | 67* | 4 | 13 | 97* | -18 | 31 | 61*
SMILES | ABHD5 PLIN5 PPI | HIF-2a inh | KKLEB cytotox | MITF TRPM1 inh | Peg3 prom inh | CF NFkB inh | HIF-2a conf | HIF-1a cs | others
FC(F)(F)c1cnc(NNC(=S)Nc2ccccc2Cl)c(Cl)c1 | -6 | 26 | -13 | 14 | 40 | 40 | · | ·
CCN(CC(=O)NC(C)(C)C)C(=O)c1cccc(S(=O)(=O)N2CC3(C)CC2CC(C)(C)C3)c1 (stereo not given) | 1 | 6 | 8 | · | -2 | -8 | · | ·
CCc1ccc2oc(=O)cc(CN3CCOCC3)c2c1 | 2 | 46* | -22 | 1 | 11 | 12 | 5 | -12
O=C(NCc1cccc(Cl)c1)C1CCC(=O)N(CCCN2CCCC2=O)C1 (stereo not given) | -1 | -3 | 1 | 1 | 4 | -11 | · | ·
CCOC(=O)/C(C)=N/NC(=O)c1ccc([N+](=O)[O-])cc1 | -7 | 16 | 8 | -13 | 4 | 1 | · | ·
Cc1ccc(NC(=O)c2ccc([N+](=O)[O-])o2)cc1S(=O)(=O)N1CCOCC1 | -3 | 55* | -5 | 84* | 102* | 56* | 39 | 80*
CC1=C(C)/C(=N\OS(=O)(=O)c2ccccc2)C=CC1=O | 62* | 86* | 4 | 44 | 106* | -12 | · | · | Mdm2 MdmX conf=103*
Nc1ncnc(Nc2ccc(S(N)(=O)=O)cc2)n1 | 2 | 15 | 2 | 10 | 15 | -3 | · | ·
O=C(CN1C(=O)c2ccccc2S1(=O)=O)c1ccc(Cl)cc1Cl | 9 | 55* | 3 | 87* | 16 | 14 | 82* | 90*
O=C(O)c1cccc(-c2nnn(Cc3ccccc3Cl)n2)c1 | -4 | 65* | -5 | 56 | 28 | -8 | 63* | -38
O=C(Cn1cnc2ccccc2c1=O)NCCC(=O)Nc1ccccc1C(F)(F)F | 6 | 1 | -4 | 4 | 8 | 7 | · | ·

Source: PubChem
